Measured values from PubChem BioAssay AID1159580 (chemical genetic matrix, 2015).
Several values for one entry are separate records, joined by “and”; a condition that tells them apart may be missing. Equal entries are not always repeated. Screen size: about 5,500 compounds; about 2,000 (36%) were called active. Inconclusive results (about 18%) are left out. No stated cut-off is given here; in the data, active means normalized growth mostly below about 0.91 (no sharp cut-off); inconclusive means no clear call, values can overlap the other calls; inactive means mostly above about 0.92. Some of the results follow.

Test: chemical genetic growth profiling, strain panel (AID 1159580);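 further: tested at 20 µM; growth read once vehicle control cultures reached saturation at 30 °C; 1 = growth at the plate median or of vehicle wells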
Conditions: S. cerevisiae deletion strains, growth OD

Measured: normalized growth

CCC(CCC(C)[C@H]1CCC2C3CC=C4C[C@@H](O)CC[C@]4(C)C3CC[C@@]21C)C(C)C (stereo partly drawn)
inactive: locus YAL013W, strain DEP1, stronger effect = lower value 0.998 | locus YAL021C, strain ccr4, stronger effect = lower value 1.01 | locus YAL026C, strain drs2, stronger effect = lower value 1.01 | locus YAL030W, strain snc1, stronger effect = lower value 1.01 | locus YBL061C, strain skt5, stronger effect = lower value 1.02 | locus YBR009C, strain hhf1, stronger effect = lower value 1.02 | locus YBR021W, strain FUR4, stronger effect = lower value 1.02 | locus YBR023C, strain chs3, stronger effect = lower value 1.01 | locus YBR171W, strain sec66, stronger effect = lower value 1.04 | locus YBR229C, strain ROT2, stronger effect = lower value 0.988 | locus YBR231C, strain swc5, stronger effect = lower value 1.01 | locus YBR279W, strain paf1, stronger effect = lower value 1.01 | locus YCL011C, strain gbp2, stronger effect = lower value 1.02 | locus YCL016C, strain dcc1, stronger effect = lower value 1.02 | locus YCL029C, strain bik1, stronger effect = lower value 0.999 | locus YCL061C, strain MRC1, stronger effect = lower value 1.02 | locus YCL069W, strain vba3, stronger effect = lower value 1.02 | locus YCR088W, strain abp1, stronger effect = lower value 1.02 | locus YDL005C, strain med2, stronger effect = lower value 1.02 | locus YDL035C, strain GPR1, stronger effect = lower value 1.05 | locus YDL040C, strain nat1, stronger effect = lower value 1.02 | locus YDL074C, strain BRE1, stronger effect = lower value 1.05 | locus YDL101C, strain DUN1, stronger effect = lower value 0.973 | locus YDL134C, strain PPH21, stronger effect = lower value 0.97 | locus YDL185W, strain tfp1, stronger effect = lower value 0.976 | locus YDL192W, strain arf1, stronger effect = lower value 1.02 | locus YDR001C, strain nth1, stronger effect = lower value 1.01 | locus YDR069C, strain doa4, stronger effect = lower value 1.03 | locus YDR101C, strain arx1, stronger effect = lower value 1.03 | locus YDR137W, strain rgp1, stronger effect = lower value 1.01 | locus YDR150W, strain NUM1, stronger effect = lower value 0.997 | locus YDR159W, strain sac3, stronger effect = lower value 1.04 | locus YDR162C, strain NBP2, stronger effect = lower value 0.994 | locus YDR195W, strain ref2 1.03 | locus YDR297W, strain sur2, stronger effect = lower value 1.03 | locus YDR318W, strain mcm21, stronger effect = lower value 0.986 | locus YDR334W, strain swr1, stronger effect = lower value 1.03 | locus YDR335W, strain msn5, stronger effect = lower value 1.01 | locus YDR388W, stronger effect = lower value 0.975 | locus YDR392W, strain spt3, stronger effect = lower value 1.02 | locus YDR502C, strain sam2, stronger effect = lower value 0.973 | locus YEL003W, strain gim4, stronger effect = lower value 1.01 | locus YEL037C, strain rad23, stronger effect = lower value 1.02 | locus YEL061C, strain CIN8 (second series), stronger effect = lower value 1.02 | locus YER015W, strain faa2, stronger effect = lower value 1.01 | locus YER016W, strain bim1, stronger effect = lower value 1.02 | locus YER110C, stronger effect = lower value 0.979 | locus YER111C, strain swi4, stronger effect = lower value 1.02 | locus YER155C, strain BEM2 (second series), stronger effect = lower value 1.04 | locus YER155C, strain BEM2, stronger effect = lower value 0.982 | locus YER167W, strain BCK2, stronger effect = lower value 1.01 | locus YFR010W, strain ubp6, stronger effect = lower value 1.02 | locus YGL078C, strain dbp3, stronger effect = lower value 0.983 | locus YGL086W, strain mad1, stronger effect = lower value 0.989 | locus YGL167C, strain pmr1, stronger effect = lower value 1.03 | locus YGL173C, strain kem1, stronger effect = lower value 1.02 | locus YGL227W, strain vid30, stronger effect = lower value 1.02 | locus YGL240W, strain doc1, stronger effect = lower value 1.03 | locus YGL248W, strain PDE1, stronger effect = lower value 0.978 | locus YGL253W, strain hxk2, stronger effect = lower value 1.02 | locus YGR135W, strain pre9, stronger effect = lower value 0.958 | locus YGR252W, strain gcn5, stronger effect = lower value 0.929 | locus YHR013C, strain ard1, stronger effect = lower value 1.04 | locus YHR027C, strain rpn1, stronger effect = lower value 1.01 | locus YHR030C, strain SLT2, stronger effect = lower value 0.996 | locus YHR079C, strain IRE1 (second series), stronger effect = lower value 0.987 | locus YHR079C, strain IRE1, stronger effect = lower value 0.984 | locus YHR094C, strain hxt1, stronger effect = lower value 0.984 | locus YHR129C, strain ARP1, stronger effect = lower value 0.994 | locus YHR142W, strain chs7, stronger effect = lower value 1.02 | locus YHR200W, strain rpn10, stronger effect = lower value 0.961 | locus YIL066C, strain RNR3, stronger effect = lower value 1.01 | locus YIL073C, strain SPO22, stronger effect = lower value 1.02 | locus YIL125W, strain kgd1, stronger effect = lower value 0.993 | locus YIR030C, strain dcg1, stronger effect = lower value 0.986 | locus YJL092W, strain hpr5, stronger effect = lower value 1.02 | locus YJL095W, strain BCK1 (second series), stronger effect = lower value 1.01 | locus YJL095W, strain BCK1, stronger effect = lower value 0.972 and 0.979 | locus YJL115W, strain asf1, stronger effect = lower value 1 | locus YJL129C, strain trk1, stronger effect = lower value 1.03 | locus YJL134W, strain LCB3, stronger effect = lower value 0.991 | locus YJL154C, strain vps35, stronger effect = lower value 1.02 | locus YJL164C, strain tpk1, stronger effect = lower value 1.01 | locus YJL166W, strain qcr8, stronger effect = lower value 1.02 | locus YJL168C, strain set2, stronger effect = lower value 0.988 | locus YJL187C, strain SWE1 (second series), stronger effect = lower value 0.977 | locus YJL187C, strain SWE1, stronger effect = lower value 1.01 | locus YJR043C, strain POL32, stronger effect = lower value 1.06 | locus YJR066W, strain TOR1, stronger effect = lower value 0.915 | locus YKL009W, strain mrt4, stronger effect = lower value 1.01 | locus YKL068W, stronger effect = lower value 0.981 | locus YKL085W, strain MDH1 (second series), stronger effect = lower value 0.998 | locus YKL085W, strain MDH1, stronger effect = lower value 0.998 | locus YKL160W, strain elf1, stronger effect = lower value 1.01 | locus YKR001C, strain vps1, stronger effect = lower value 1 | locus YKR026C, strain gcn3, stronger effect = lower value 1.02 | locus YKR091W, strain srl3, stronger effect = lower value 1.01 | locus YLL001W, strain dnm1, stronger effect = lower value 1.01 | locus YLL026W, stronger effect = lower value 1.02 | locus YLL041C, strain sdh2, stronger effect = lower value 1.01 | locus YLR027C, strain aat2, stronger effect = lower value 1.02 | locus YLR039C, strain RIC1, stronger effect = lower value 1.04 | locus YLR058C, strain SHM2, stronger effect = lower value 0.998 | locus YLR102C, strain apc9, stronger effect = lower value 0.976 | locus YLR113W, strain HOG1, stronger effect = lower value 0.97 | locus YLR221C, strain rsa3, stronger effect = lower value 1.01 | locus YLR258W, strain gsy2, stronger effect = lower value 1 | locus YLR262C, strain YPT6 (second series), stronger effect = lower value 1.03 | locus YLR262C, strain YPT6, stronger effect = lower value 1.05 | locus YLR268W, strain sec22, stronger effect = lower value 1.01 | locus YLR320W, strain mms22, stronger effect = lower value 1.03 | locus YLR342W, strain FKS1 (second series), stronger effect = lower value 1.08 | locus YLR342W, strain FKS1, stronger effect = lower value 1.03 | locus YLR357W, strain rsc2, stronger effect = lower value 1 | locus YLR370C, strain arc18, stronger effect = lower value 1.01 | locus YLR371W, strain rom2, stronger effect = lower value 1 | locus YLR384C, strain iki3, stronger effect = lower value 1.02 | locus YLR418C, strain cdc73, stronger effect = lower value 0.964 | locus YML016C, strain PPZ1, stronger effect = lower value 1 | locus YML032C, strain rad52, stronger effect = lower value 1.01 | locus YML120C, strain ndi1, stronger effect = lower value 1.01 | locus YML124C, strain tub3, stronger effect = lower value 0.986 | locus YMR058W, strain fet3, stronger effect = lower value 1.02 | locus YMR078C, strain ctf18, stronger effect = lower value 0.971 | locus YMR125W, strain sto1, stronger effect = lower value 1.01 | locus YMR129W, stronger effect = lower value 1.01 | locus YMR205C, strain PFK2, stronger effect = lower value 1.03 | locus YMR223W, strain ubp8, stronger effect = lower value 0.987 | locus YMR231W, strain pep5, stronger effect = lower value 0.997 | locus YMR307W, strain GAS1, stronger effect = lower value 0.996 | locus YNL067W, strain RPL9B, stronger effect = lower value 0.988 | locus YNL071W, strain lat1, stronger effect = lower value 1.01 | locus YNL128W, strain TEP1, stronger effect = lower value 1.01 | locus YNL153C, strain GIM3, stronger effect = lower value 0.986 | locus YNL183C, strain NPR1, stronger effect = lower value 0.905 | locus YNL209W, strain ssb2, stronger effect = lower value 1.01 | locus YNL233W, strain BNI4, stronger effect = lower value 0.968 | locus YNL248C, strain rpa49, stronger effect = lower value 1.01 | locus YNL250W, strain rad50, stronger effect = lower value 0.961 | locus YNL271C, strain bni1, stronger effect = lower value 0.974 | locus YNL298W, strain CLA4, stronger effect = lower value 0.993 | locus YNL307C, strain MCK1, stronger effect = lower value 0.978 | locus YNL322C, strain KRE1 (second series), stronger effect = lower value 1.01 | locus YNR049C, strain mso1, stronger effect = lower value 1.01 | locus YNR052C, strain pop2, stronger effect = lower value 0.973 | locus YOL006C, strain TOP1, stronger effect = lower value 1.1 | locus YOL012C, strain htz1 0.713 | locus YOL147C, strain pex11, stronger effect = lower value 0.989 | locus YOR001W, strain rrp6, stronger effect = lower value 1.03 | locus YOR061W, strain CKA2, stronger effect = lower value 1.02 | locus YOR069W, strain VPS5, stronger effect = lower value 0.99 | locus YOR070C, strain gyp1, stronger effect = lower value 1.05 | locus YOR080W, strain dia2, stronger effect = lower value 1.02 | locus YOR083W, strain WHI5, stronger effect = lower value 1.02 | locus YOR106W, strain vam3, stronger effect = lower value 1.02 | locus YOR136W, strain idh2, stronger effect = lower value 0.971 | locus YOR144C, strain elg1, stronger effect = lower value 0.988 | locus YOR184W, strain ser1, stronger effect = lower value 1.05 | locus YOR231W, strain MKK1, stronger effect = lower value 0.991 | locus YOR265W, strain rbl2, stronger effect = lower value 1.02 | locus YOR270C, strain vph1, stronger effect = lower value 1.03 | locus YOR290C, strain snf2, stronger effect = lower value 1.02 | locus YOR316C, strain cot1, stronger effect = lower value 0.978 | locus YPL051W, strain arl3, stronger effect = lower value 1.04 | locus YPL078C, strain atp4, stronger effect = lower value 1.01 | locus YPL106C, strain sse1, stronger effect = lower value 1.01 | locus YPL240C, strain hsp82, stronger effect = lower value 1.01 | locus YPL256C, strain CLN2, stronger effect = lower value 0.989 | locus YPR119W, strain clb2, stronger effect = lower value 0.97 | locus YPR141C, strain kar3, stronger effect = lower value 0.972 | locus YPR163C, strain tif3, stronger effect = lower value 0.979 | locus YPR167C, strain met16, stronger effect = lower value 0.97 | strain wtn01, stronger effect = lower value 1.01
